Data from PubChem BioAssay AID686978 (National Center for Advancing Translational Sciences (NCATS), 2013).
The whole screen tested about 420,000 compounds, of which about 64,000 (15%) were called active. Roughly 27% stayed inconclusive and do not appear here. The list is a sample of the results. Values without a mark were called inactive. Calls follow the shape of the dose curve; as a rule, active = well fitted inhibition curve with a large enough effect; inconclusive = small, poorly fitted or top-dose-only effect; inactive = flat fitted curve, though single readings scatter.

Assay: qHTS for Inhibitors of human tyrosyl-DNA phosphodiesterase 1 (TDP1): qHTS in cells in absence of CPT; also: nearly all actives have a fitted effect of over 55% in size
Settings: DT40 Tdp1-/- hTDP1 cells, no CPT, ATP luminescence, 48 h; activity change, negative = growth inhibition: at 46.2 µM (top of the series)
In short: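 No-CPT arm: Tdp1-/-;hTDP1 DT40 cells (400/well) plus compounds, incubated ≥48 hr at 37 °C. Readout CellTiter-Glo luminescence.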
% is scaled to controls: 0 for no effect and ±100 for the full control effect; potency is read from the fitted curve at half-maximal effect.

Row | Compound | activity change, negative = growth inhibition | Potency
1 | CCCCn1c(N)c(N2CCOCC2)c(=O)n(CC(=O)NCCc2ccccc2)c1=O | 28.4% | 
2 | CCCNC(=O)N1CCN(C(=O)NCCC)CC1 | 4.59% | 
3 | O=C(OCC1OC(Oc2ccc(O)cc2)C(O)C(O)C1O)c1ccccc1 (stereo not drawn) | -2.28% | 
4 | CCOC(=O)c1cc2n(c1N)-c1ccccc1C2=O | -18.9% | 
5 | Cc1cc(NC(=O)c2cc3ccccc3o2)no1 | -2.49% | 
6 | Cc1ccc(NC(=O)/C(=C\c2ccccc2)NC(=O)c2ccco2)cc1 | 8.92% | 
7 | CCc1cccc(C)c1NC(=O)COC(=O)CNC(=O)c1cccs1 | 1.78% | 
8 | Cc1ccc(-c2nnc(SC(C)C#N)n2N)cc1 (stereo not drawn) | -11.7% | 
9 | O=C(NCc1cccc(CNC(=O)Nc2cccc(O)c2)c1)Nc1cccc(O)c1 | -4.41% | 
10 | CCN(CC)C(=O)CSC1c2ccccc2C(=O)N1c1ccccc1 (stereo not drawn) | -17.6% | 
11 | Cc1cc(CNC(=O)C2CCC(=O)N(CCc3ccc(Cl)cc3)C2)no1 (stereo not drawn) | -5.14% | 
12 | COc1cc(OC)cc(C(=O)NCC(=O)N2CCCCCCC2)c1 | 3.53% | 
13 | Cc1ccccc1Nc1nnc(C)c(=O)[nH]1 | -2.18% | 
14 | O=C(CCNS(=O)(=O)c1ccccc1C(F)(F)F)Nc1ccncc1 | 4.83% | 
15 | Cc1nc2ccc(C(=O)N3CCN(c4ccccc4)CC3)cc2s1 | -8.77% | 
16 | O=C1CCN(CCCc2ccccc2)CCN1CCO | -1.55% | 
17 | Cc1ccc(SCC(=O)c2cc(C)c(OC(=S)N(C)C)c(C)c2)cc1 |  | 18.4 µM (active)
18 | COc1ccc(N2CCN(C(=O)c3ccc4c(Cl)c5c(nc4c3)CCCC5)CC2)cc1 |  | 20.6 µM (active)
19 | CCCCN(C(=O)CSCC(=O)Nc1ccc(OC)cc1)c1c(N)n(CCC)c(=O)[nH]c1=O | -4.94% | 
20 | CCCC(=O)N1CCc2[nH]c3ccccc3c2C1 | -23.5% | 
21 | COCOc1cccc(CN2CCC(C)(Oc3ccc(SC)cc3)C2)c1 (stereo not drawn) |  | 10.3 µM (active)
22 | CCOc1ccc(NC(=O)CC2C(=O)N(c3cccc(OC)c3)C(=O)N2C2CCCCC2)cc1 (stereo not drawn) | -25.8% | 
23 | CCOc1ccc(CCN2C(=S)N([C@@H](CC(C)C)CN3CCC[C@@H]3CN3C(=S)NC[C@@H]3Cc3ccc(O)cc3)C[C@@H]2CC(C)C)cc1 |  | 23.1 µM (active)
24 | c1ccc(Nc2nc(N3CCOCC3)c3ccccc3n2)cc1 |  | 16.4 µM (active)
25 | COc1ccc(-c2nnc(-c3ccc4ccccc4c3)o2)cc1 | -22% | 
26 | Fc1cc(Br)ccc1NC(=S)Nc1cccnc1 | -4.8% | 

Row | Compound | activity change, negative = growth inhibition | Potency
27 | O=C(CC1C(=O)NCCN1CC(c1ccccc1)c1ccccc1)NCCc1cn[nH]c1 (stereo not drawn) | -18.8% | 
28 | Cc1ccc(-n2ncc3c(Nc4cccc(C(=O)O)c4)ncnc32)cc1 | -12.6% | 
29 | O=C(Nc1cccc2c1CCCC2)c1ccc(F)cc1 | -28.2% | 
30 | Fc1cccc(CSc2nnc3ccc(-c4ccncc4)nn23)c1 | -0.226% | 
31 | Cc1cnc(C(=O)OCC(=O)NCCCc2ccccc2)cn1 | -4.9% | 
32 | COc1ccc(C(=O)n2nc(-c3ccc(C)cc3)nc2N)cc1OC |  | 10.3 µM (active)
33 | O=C(CSc1nnnn1C1CCCC1)Nc1ccc2c(c1)OCCO2 | 0.417% | 
34 | O=C1NC[C@@H](Cc2ccc(O)cc2)N(CCc2cccc(F)c2)C1=O | -8.23% | 
35 | O=C1CSc2ccc(C(=O)NCc3ccccn3)cc2N1 | 5.72% | 
36 | Cc1nc2ccccc2n1CC(=O)N/N=C/c1cccnc1 | 21.9% | 
37 | COc1ccccc1C(=O)c1ccccc1C(=O)c1ccccc1 |  | 18.4 µM (active)
38 | CCc1ccc(NC(=O)CN2C(=O)CSC2=O)cc1 | -14.3% | 
39 | CCOc1cc(NS(=O)(=O)c2ccc(OC)cc2)c(OCC)cc1NC(C)=O | -14.7% | 
40 | CCOC(=O)c1[nH]c2ccc(OC)cc2c1NC(=O)N1CCOCC1 | -20.1% | 
41 | CC(C)NC(=O)COCc1cc(-c2ccc3c(c2)OCO3)on1 | -26.5% | 
42 | COc1cccc(CNC(=O)CSc2c3c(nc4cc(Cl)ccc24)CCCC3)c1 |  | 14.6 µM (active)
43 | Cc1nn(C)c(C)c1S(=O)(=O)N1CCC(CO)(Cc2ccc(Cl)cc2)CC1 |  | 16.4 µM (active)
44 | O=C(Cn1ccc2cc(S(=O)(=O)N3CCCC3)ccc21)NCc1ccccc1 |  | 9.2 µM (active)
45 | COCCn1c(C)cc(C(=O)CSc2nnc(C3CC3)n2C2CC2)c1C | -6.52% | 
46 | CC(Oc1ccc2ccccc2c1)C(=O)NNC(=S)NC(=O)c1ccco1 (stereo not drawn) |  | 16.4 µM (active)
47 | CC(C)C(=O)Nc1cccc(NC(=O)c2ccc([N+](=O)[O-])cc2Cl)c1 |  | inactive
48 | COc1ccc(-c2csc(NC(=O)c3ccc(N4C(=O)CCC4=O)cc3)n2)cc1OC | -23% | 
49 | Cn1c(SCC(=O)Nc2cccc(NC(=O)c3cccs3)c2)nnc1-c1ccncc1 | -21.6% | 
50 | COc1ccc(CC(=O)Nc2c(C(N)=O)oc3ccccc23)cc1 | 2.8% | 
51 | Cc1oc(C(N)=O)cc1COc1ccc(C(N)=O)cc1 | -8.07% | 
52 | COc1ccc(CCC(=O)c2c(O)cc(OC3OC(CO)C(O)C(O)C3O[C@@H]3OC(C)C(O)C(O)C3O)cc2O)cc1O (stereo partly drawn) | -8.37% | 

Row | Compound | activity change, negative = growth inhibition | Potency
53 | O=P(c1cccs1)(c1cccs1)c1cccs1 | -0.74% | 
54 | O=C(c1ccco1)N1CCN(C(=S)Nc2cc(F)cc(F)c2)CC1 | -3.94% | 
55 | O=C(O)c1cc(S(=O)(=O)N(Cc2ccccc2)c2ccccc2)ccc1Cl | -0.896% | 
56 | Cc1cccc(NC(=O)C2CC(=O)OC23CCCC3)c1 (stereo not drawn) | 15.3% | 
57 | COc1ccccc1N1CCN(C(=O)c2ccc(S(=O)(=O)N3CCCCC3)cc2)CC1 |  | 25.9 µM (active)
58 | COc1ccc(C(CC(=O)c2ccccc2)S(=O)(=O)c2ccccc2)cc1 (stereo not drawn) |  | 18.4 µM (active)
59 | Cc1cc(C)cc(NC(=O)CCS(=O)(=O)c2cc3c4c(c2)CCN4C(=O)CC3)c1 | -2.61% | 
60 | Cc1ccc(NC(=O)C(=O)NCC(c2cccnc2)N2CCOCC2)cc1 (stereo not drawn) | -17.6% | 
61 | C#CC(CCN1CCCCC1)(OC)c1ccccc1 (stereo not drawn) | -0.836% | 
62 | CCOc1ccc(NC(=O)c2c(NC(=O)Cc3ccccc3)sc3c2CCCCC3)cc1 |  | 20.6 µM (active)
63 | COc1ccc(NC(=O)C(=O)NCC(=O)Nc2cccc(C(F)(F)F)c2)cc1 | 10% | 
64 | COc1ccc(CN2CN(C(C)C)CSC2=S)cc1 |  | 3.26 µM (active)
65 | COc1ccc(/C=C/C(=O)NC(=S)NN2CCCCC2c2cccnc2)cc1 (stereo not drawn) | -37.1% | 
66 | Cc1nc(SCC(=O)N2CCc3ccccc3C2)c2c(C)c(C)sc2n1 |  | 16.4 µM (active)
67 | CCN(CC)P(=O)(/C(Cl)=C\Nc1c(C)n(C)n(-c2ccccc2)c1=O)N(CC)CC | -4.15% | 
68 | CCOC(=O)C1CCCN(C(=O)c2cncc(Br)c2)C1 (stereo not drawn) | -10% | 
69 | COc1ccc(S(=O)(=O)N2CCOCC2)cc1C(=O)NC1CCCCC1 | -6.05% | 
70 | CCNC(=O)C1CCCN(C(=O)c2cc(F)ccc2C)CC1 (stereo not drawn) | -17.4% | 
71 | Cc1ccc(CSCC(=O)N(C)CC(=O)Nc2cccc(F)c2)cc1 | -27% | 
72 | CN(C)C(CNC(=O)CCCOc1ccccc1)c1ccco1 (stereo not drawn) | 1.99% | 
73 | COc1ccc(Br)cc1/C=N/NC(=O)c1cccc(S(=O)(=O)N2CCOCC2)c1 | -49.8% | 
74 | COc1ccc(-c2csc(Nc3cccc(C)n3)n2)cc1OC |  | 25.9 µM (active)
75 | CCc1nnc(NS(=O)(=O)c2ccc(NC(=O)c3cccc(OC(F)(F)C(F)F)c3)cc2)s1 | -8.34% | 
76 | COc1ccc(/C=C2/CCCc3ccccc3C2=O)cc1 |  | 5.8 µM (active)
77 | Cc1cc(NC(=O)CN2C(=O)NC(C)(CCc3ccccc3)C2=O)no1 (stereo not drawn) | -5.45% | 
78 | O=C(NN=CC=Cc1ccccc1)C(O)C(O)C(=O)NN=CC=Cc1ccccc1 (stereo not drawn) | 2.13% | 

Row | Compound | activity change, negative = growth inhibition | Potency
79 | O=C(OCC(=O)N1CCN(C(=O)c2ccco2)CC1)c1c(Cl)cccc1Cl | -11.4% | 
80 | COc1ccc(OC)c(CCNC(=O)CCn2ccc3cc(S(=O)(=O)N4CCCC4)ccc32)c1 | -2.31% | 
81 | CCC(C)[C@@H](C(=O)N1CCNCC1)n1cc(CCCCN)nn1 (stereo partly drawn) | -5.37% | 
82 | CCOc1ccccc1NC(=O)CN1CCN(S(=O)(=O)c2ccc(Br)cc2)CC1 | -17.6% | 
83 | Cc1ccccc1NC(=O)NNC(=O)OC(C)(C)C | -0.379% | 
84 | Cc1ccc(CCNC(=O)CN2C(=O)CSc3ccc(S(=O)(=O)N4CCOCC4)cc32)cc1 |  | 20.6 µM (active)
85 | O=C(CN1CCN(c2ccccn2)CC1)NC1CCCCC1 | 2.13% | 
86 | C[C@H]1CN([C@@H](C)CO)C(=O)c2cc(-c3ccccc3F)cnc2O[C@H]1CN(C)C(=O)C1CCOCC1 | 4.98% | 
87 | CC(C)(C)c1ccc(C(=O)N2CCN(CCNC(=O)C(=O)Nc3ccc(F)cc3)CC2)cc1 |  | 10.3 µM (active)
88 | O=C1CCC(C(=O)Nc2ccc(OC(F)F)cc2)N1 (stereo not drawn) | -6.43% | 
89 | O=C(Nn1cnnc1)c1ccc([N+](=O)[O-])cc1 | -4.36% | 
90 | COc1ccc(C)cc1N(CC(=O)N1CCCC1)S(=O)(=O)c1ccccc1 |  | inactive
91 | [O-][n+]1ccc(OCc2ccccc2)cc1 | 3.86% | 
92 | COc1ccc(OC)c(C(O)c2nc3ccccc3n2C)c1 (stereo not drawn) | 13.2% | 
93 | O=C1CCC(=O)N1c1ccc(NCCc2ccccc2F)c([N+](=O)[O-])c1 | -18% | 
94 | Cc1cc(=O)n2nc(N3CCCC3C(=O)NCCCN3CC(C)CC(C)C3)sc2n1 (stereo not drawn) | -6.94% | 
95 | CC(C)c1nc(CNC(=O)CC2C(=O)NCCN2Cc2ccoc2)cs1 (stereo not drawn) | -1.5% | 
96 | Cc1ccsc1CN(C(=O)c1oc2ccc(Br)cc2c1C)C1CCS(=O)(=O)C1 (stereo not drawn) |  | 6.51 µM (active)
97 | COc1ccccc1CNC(=O)C1Cc2ccccc2C(=O)O1 (stereo not drawn) | 9.48% | 
98 | Cc1cc(C(F)F)nn1CC(=O)NC1CCCCCC1 | 2.11% | 
99 | Cc1ccccc1C(OCCN(C)C)C1CCCCC1 (stereo not drawn) |  | 29.1 µM (active)
100 | COc1ccccc1OCCNC(=O)CCNC(=O)c1ccccc1Cl | 4.86% | 
101 | O=C(Nc1cccnc1)c1cc(Cl)ccc1Cl | 14.2% | 
102 | COc1cccc(CNc2nc(NCc3ccccc3OC)nc3ccsc23)c1 |  | 9.2 µM (active)
103 | Cc1ccc(C)c(NC(=O)c2ccc3nccnc3c2)c1 | -24.9% | 
